Source: PubChem (National Center for Advancing Translational Sciences (NCATS))
Pf growth 48h: P. falciparum growth inhibition at 48 hours (one generation); AID 504832; Potency, µM (doses to about 28.7 µM), most hits filed as inhibitors; P. falciparum luciferase growth in erythrocytes, 48 h; 5.9% of 310,000 active
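Parasite viability was followed by luminescence of a genomically integrated firefly luciferase. Cultures held 0.1% parasitemia at 2% hematocrit (final), incubated under 5% CO2 at 37 C.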
NS1 inh: influenza NS1 inhibition | Potency, µM (doses to about 46.1 µM) | 0.4% of 270,000 active; calls by dose curve; note: actives are rising curves; nearly all actives have a fitted effect of over 50% in size
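S. cerevisiae expressing influenza A NS1, grown in glucose, washed, then diluted 1:100 into pH 6.0 -URA galactose medium with 23 nl compound. Growth recovery read as OD600; NS1-free strain serves as control.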
Shiga inhibitor: inhibitors of Shiga toxin in Vero cells; Vero cells, Shiga toxin protein synthesis inhibition reporter; inhibition, % at 38.7 µM; 9.2% of 290,000 active; in the data active = inhibition mostly above about 28%, no sharp cut-off; inactive = mostly below about 43%
CHX counter: affects cycloheximide protein synthesis inhibition readout, counter-screen. AID 2314. 12% of 300,000 active. max response, %. cell reporter, cycloheximide protein synthesis inhibition counterscreen; in the data active = max response mostly above about 13%, no sharp cut-off; inactive = mostly below about 14%; note: read at 38.3 µM for the half of the compounds with a filed dose
Pf growth 96h: inhibits malaria parasite growth, 96 h. P. falciparum luciferase reporter growth, 96 h. Potency, µM (series often up to 28.7 µM), hits mostly inhibitors. 6.9% of 320,000 active
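P. falciparum expressing integrated firefly luciferase, in erythrocytes at 2% hematocrit, 0.05% parasitemia, incubated with compounds 96 h at 37 C, 5% CO2. Growth inhibition read as loss of luminescence; two-generation exposure targets delayed-death apicoplast inhibitors.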
Sm TGR inh: S. mansoni TGR enzyme inhibition; Q962Y6; purified TGR, DTNB reduction, TNB absorbance 405 nm; Potency, µM (highest dose often 114 µM), usual class: inhibitors; 3% of 360,000 active; AID 485364; note: nearly all actives have a fitted effect of over 60% in size
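Kinetic colorimetric format: TGR-catalysed, NADPH-driven DTNB reduction monitored via TNB absorbance. Enzyme dispensed at 20 nM; compound exposure 15 min at room temperature before reaction start.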
Each line names hits and unclear results; the compound was inactive in the other large screens. Hits are enriched below; roughly 21% of the tested compounds scored in any of these assays. Unless noted, calls come from the whole dose curve; as a rule, active = well fitted curve in the direction sought with a large enough effect; inconclusive = small, poorly fitted or top-dose-only effect, or another doubt; inactive = no such curve, though single readings can be large; an effect the other way counts as inactive or inconclusive.

C=C(C)COc1ccc(-c2nc(N)ncc2Oc2ccc(OC)cc2)c(O)c1	Pf growth 48h inconclusive
CN(C)CCN(C(=O)c1cccc(N2C(=O)CCC2=O)c1)c1nc2ccc(Br)cc2s1	CHX counter 13.0
Cc1ccc(-n2nnc(-c3cnc4ccccc4c3)n2)cc1	CHX counter 57
COc1ccc(-c2noc(N3CCC(C(=O)N4CCN(c5ccccc5F)CC4)CC3)n2)cc1	none (no result: Pf growth 48h, NS1 inh, Shiga inhibitor, CHX counter, Pf growth 96h)
CCOC(=O)C(C)n1cnc2c(nnn2-c2ccc(C)cc2)c1=O (stereo not given)	Pf growth 96h 7.38µM (no result: Pf growth 48h)
COc1ccc(C(=O)NCC(c2ccco2)N2CCc3ccccc32)c(OC)c1 (stereo not given)	Pf growth 48h 12µM, Pf growth 96h 13µM (no result: NS1 inh, Shiga inhibitor, CHX counter)
CC1CCC(C(=O)NC(C(=O)OCC(=O)c2ccccc2)C(C)C)CC1 (stereo not given)	none (no result: Pf growth 48h, NS1 inh, Shiga inhibitor, CHX counter, Pf growth 96h)
COc1cc([N+](=O)[O-])cc(/C=N/NC(=O)CSc2nnc(-c3ccccc3)n2C)c1O	none
CCCCNC(=O)CN1CCC2(O)CCCCC2C1c1ccccc1OC (stereo not given)	Pf growth 48h inconclusive, Pf growth 96h inconclusive
Cc1cccn2c(=O)c(/C=C(\C#N)C(N)=O)c(N3CCN(c4cccc(Cl)c4)CC3)nc12	Pf growth 48h inconclusive, Pf growth 96h 9.28µM
COc1cc(/C=N/Nc2ccc(C(=O)O)cc2)cc(OC)c1OC	Shiga inhibitor 57.6, CHX counter 45.0
CC(=O)N1CCc2cc(S(=O)(=O)C(C)CC(=O)Nc3ccc(Br)c(C)c3)ccc21 (stereo not given)	none (no result: Pf growth 48h, NS1 inh, Shiga inhibitor, CHX counter, Pf growth 96h)
COc1cc(/C=N/Nc2cc(C)nc(NS(=O)(=O)c3ccc(C)cc3)n2)ccc1O	none
CCOC(=O)c1c(NC(=O)CN(CC)CC)sc2c1CCC2	Pf growth 48h 12µM
O=C(NCc1ccccn1)Nc1ccccc1Cl	Shiga inhibitor 32.3, CHX counter 24.8
Cc1nn(CCC#N)c(C)c1Oc1ccccc1O	none
Cc1cc(C)n2nc(C(=O)N3CCCC(Nc4ccc(F)c(F)c4)C3)cc2n1 (stereo not given)	none
Cc1cccc(C)c1-n1ncc(C(=O)N2CCN(c3ccccn3)CC2)c1C1CCN(C(=O)OC(C)(C)C)CC1	none (no result: Pf growth 48h, NS1 inh, Shiga inhibitor, CHX counter, Pf growth 96h)
COc1ccc(/C=N/n2c(N)nc(-c3ccccc3)c2-c2ccccc2)cc1	Pf growth 48h inconclusive, Shiga inhibitor 86.3, CHX counter 30.6, Pf growth 96h inconclusive
COc1ccc2c(c1)CCc1cnc(N)nc1-2	CHX counter 12, Pf growth 96h inconclusive
O=C(NCc1ccccn1)c1cc2n(n1)C(C(F)(F)F)CC(c1ccco1)N2 (stereo not given)	Sm TGR inh 39.8µM (no result: Pf growth 96h)
Cc1ccccc1C(=O)N1CCC(C(N)=O)CC1	none (no result: Pf growth 96h)
Cc1cc(C)nc(N2CCCC(C(=O)Nc3ccc4nc(C)c(C)nc4c3)C2)n1 (stereo not given)	Pf growth 48h 12µM (no result: Pf growth 96h)
O=C(CNC(=O)c1ccc(N2C(=O)c3ccccc3C2=O)cc1)OCC(=O)c1ccccc1	none
O=[N+]([O-])c1ccccc1C1Nc2cccc3cccc(c23)N1	Pf growth 48h inconclusive, Pf growth 96h inconclusive
COc1cc(/C=N/N=C2/NC(=O)C(Cc3ccc(F)cc3)S2)ccc1O (stereo not given)	Shiga inhibitor 84, CHX counter 34, Pf growth 96h inconclusive (no result: NS1 inh)
CC(C)=CC(=O)Nc1nnc(C(C)C)s1	CHX counter 46
CCc1ccc(C(C(=O)NC2CCCCC2)N(C(=O)c2ccccn2)c2cccnc2)cc1 (stereo not given)	none
CCN(CC)CCNC(=O)c1cc2cc(Br)ccc2s1	Pf growth 96h inconclusive (no result: NS1 inh)
COC(=O)c1ccc(C(=O)OC)c(NC(=S)N2CCC(C)CC2)c1	Pf growth 96h 7.4µM
CCOC(=O)c1c2ccccc2[n+]([O-])n1[C@@H](C)C(N)=O	none (no result: NS1 inh, Shiga inhibitor, CHX counter)
NC1=NC([S][Hg][c]2ccc(N)cc2)c2ncn([C@@H]3O[C@H](CO)[C@@H](O)[C@@H]3O)c2N1 (stereo not given in full)	none (no result: Pf growth 48h, Shiga inhibitor, CHX counter, Pf growth 96h, Sm TGR inh)
Cc1ccc(CN2CCN(Cc3cnc(C)s3)CC2CCO)o1 (stereo not given)	Sm TGR inh inconclusive
O=C(Nc1cccn(Cc2c(Cl)cccc2Cl)c1=O)c1c(Cl)cccc1Cl	Pf growth 48h inconclusive, Pf growth 96h inconclusive
CC1(c2ccc3c(c2)OCCO3)NC(=O)N(CC(=O)Nc2ccccc2F)C1=O (stereo not given)	none (no result: NS1 inh, Shiga inhibitor, CHX counter)
CN1C(=O)c2ccccc2N(C)C1c1ccc2c(c1)OCO2 (stereo not given)	Pf growth 48h 10.4µM
c1ccc(C(c2ccccc2)N2CCN(C(c3ccccn3)c3nnnn3C3CCCC3)CC2)cc1 (stereo not given)	Pf growth 96h 4.65µM
O=C(NNc1nc2ccc(Cl)cc2s1)c1cc(-c2cccs2)nc2ccccc12	Pf growth 48h inconclusive, Pf growth 96h 7.4µM
Cc1c(Cl)cccc1NC(=O)NCc1ccccn1	CHX counter 15.0, Sm TGR inh 39.8µM
